A short description of experiment [1]: qHTS assay for small molecule agonists of retinoid X receptor alpha signaling (AID 588544; calls by dose curve;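 as to activation: 0% = DMSO basal wells and 100% = reference agonist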). The following applies: HEK293T RXRa-UAS-bla, beta-lactamase reporter, 18 h; 530 nm emission.
The target in experiment [2] is Retinoic acid receptor RXR-alpha (Homo sapiens) (UniProt P19793). Described as above. Conditions: HEK293T RXRa-UAS-bla, beta-lactamase reporter, 18 h; series mostly up to 76.7 µM.
Experiment [3] in a line: qHTS assay for small molecule antagonists of retinoid X receptor alpha signaling (AID 588546; active = well fitted inhibition curve with a large enough effect in the signal ratio, with a control signal flat, not every such curve was filed as active; the % refers to the signal ratio;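 also: cells stimulated with 9-cis-retinoic acid as agonist; % is scaled to controls: 0 for no effect and ±100 for the full control effect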). The following applies: HEK293T RXRa-UAS-bla, beta-lactamase ratio, antagonist mode; measured here: W530 green channel, cytotoxicity proxy. The gist of the method:
(§1)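 Beta-lactamase reporter inhibition, read as CCF4 fluorescence ratio (ex 405, em 460/530 nm) after 2 h at RT. HEK293T UAS-bla cells, 2500/well, were stimulated with 9-cis-RA at 500 or 100 nM final alongside test compound for 18 h at 37 C.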

Experiment [4] addresses Retinoic acid receptor RXR-alpha (Homo sapiens) (UniProt P19793). The experiment is described as above. Conditions: HEK293T RXRa-UAS-bla, beta-lactamase ratio, antagonist mode. The gist of the method: as §1
Experiment [5] concerns the target Thyroid hormone receptor beta (Homo sapiens) (UniProt P10828). Put plainly: qHTS assay for small molecule antagonists of thyroid hormone receptor beta signaling (AID 588547; active = well fitted inhibition curve with a large enough effect in the signal ratio, with a control signal flat, not every such curve was filed as active; the % refers to the signal ratio;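 also: cells stimulated with 0.4 nM T3 agonist during compound exposure; % is scaled to controls: 0 for no effect and ±100 for the full control effect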). Conditions: TR-UAS-bla HEK293, beta-lactamase ratio, antagonist mode, 18 h. The gist of the method: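 Inhibition of T3-driven (0.4nM final) beta-lactamase reporter activity was measured over 0.59 nM to 92 uM compound after 18 h at 37 C. The cells were GripTite HEK293 TR-UAS-bla in charcoal/dextran-stripped serum, with CCF4 ratio read-out and IC50 from Hill fits.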

For experiment [6], the target named is Voltage-gated inwardly rectifying potassium channel KCNH2 (Homo sapiens) (UniProt Q12809). Put plainly: qHTS Assay for Small Molecule Inhibitors of the Human hERG Channel Activity (AID 588834).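 Also: top concentration of the series differs between compounds; % is scaled to controls: 0 for no effect and ±100 for the full control effect; lower thallium flux fluorescence means stronger hERG block; nearly all actives have a fitted effect of over 50% in size.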 The following applies: U2OS BacMam hERG, FluxOR thallium flux fluorescence; series mostly up to 92.2 µM. In short, it runs like this:
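Thallium serves as surrogate for K+ influx through BacMam-delivered hERG in U2OS cells. Compounds are added for about 10 minutes after dye loading; stimulation buffer then starts flux, monitored kinetically on FDSS.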

Experiment [7] in a line: qHTS assay for small molecule disruptors of the mitochondrial membrane potential - 1 hr assay (AID 651754; calls by dose curve; also: % is scaled to controls: 0 for no effect and ±100 for the full control effect; nearly all actives have a fitted effect of over 35% in size). The following applies: series mostly up to 92.2 µM. The gist of the method: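 Read-out: dye fluorescence at 490 nm ex/535 nm em (monomers) and 540 nm ex/590 nm em (aggregates) in HepG2 cells. Compound exposure 1 hr at 37C, followed by 30 min dye loading.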
Experiment [8] can be described thus: qHTS assay for small molecule disruptors of the mitochondrial membrane potential - 5 hr assay (AID 651755; calls by dose curve; also: % is scaled to controls: 0 for no effect and ±100 for the full control effect; nearly all actives have a fitted effect of over 40% in size). Conditions: JC-1-type ratio dye; series mostly up to 92.2 µM. The gist of the method:
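Membrane-potential dye readout: red aggregate (540 ex/590 em) versus green monomer (490 ex/535 em) fluorescence after 30 min dye loading, following 5 hr compound exposure at 37C of overnight-plated HepG2 cells.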

Experiment [9] has as its target Tumor necrosis factor (Homo sapiens) (UniProt P01375). As to the kind of experiment: qHTS assay to identify small molecules that stimulate Tumor Necrosis Factor-alpha (TNF-alpha) secretion (AID 651757; active = well fitted curve in the direction sought with a large enough effect in the signal ratio; the % refers to the signal ratio; also: 0% is about no effect). The following applies: Human cells, HTRF 665/615 ratio; series mostly up to 92.2 µM. The gist of the method:
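THP-1 cells, 3000/well; compound 17 hrs, 37 C; add cryptate/XL665 anti-TNF-alpha antibody pair; 3 hr RT; TR-FRET (HTRF) read of secreted TNF-alpha. Quantitative HTS format.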

Experiment [10] in a line: qHTS assay to identify small molecules that stimulate interleukin-8 (IL-8) secretion (AID 651758; active = well fitted activation curve with a large enough effect in the signal ratio; the % refers to the signal ratio; also: 0% is about no effect). Conditions: HTRF ratio (665/615); series mostly up to 92.2 µM. In short, it runs like this: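 Secreted IL-8 measured homogeneously by TR-FRET (two labelled anti-IL-8 antibodies, 1-3 h at room temperature) after a 16 h, 37 C compound treatment of THP-1 cells at 2000 cells/well.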

Experiment [11] can be described thus: qHTS assay for environmental chemicals that activate the Aryl hydrocarbon Receptor (AhR) signaling pathway (AID 651777). Also: % of control where 0% means no effect; nearly all actives have a fitted effect of over 15% in size. Conditions: 1A2-DRE human hepatoma cells, luciferase, 24 h; activation: stronger effect = higher value. In short, it runs like this: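 Luminescence read-out: One-Glo added for 30 min at RT after 24 hr compound treatment (37 C, 5% CO2) of human hepatoma cells expressing a DRE/CYP1A2 promoter–luciferase reporter; increased signal indicates AhR activation.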

Experiment [12] deals with Peroxisome proliferator-activated receptor alpha (Homo sapiens) (UniProt Q07869). Put plainly: qHTS assay for small molecule agonists of the peroxisome proliferator-activated receptor alpha (PPARalpha) signaling pathway (AID 651778). Also: % of control where 0% means no effect. The following applies: PathHunter PPARalpha complementation, chemiluminescence, 6 h; stronger effect = higher value. The gist of the method: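 Chemiluminescence from complemented enzyme reported PPARalpha activation in cells after 6 hr of compound treatment at 37 C. The detection reagent was incubated for 60 min at room temperature, and compounds were scored as agonists.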

The target in experiment [13] is Nuclear receptor ROR-gamma (Homo sapiens) (UniProt P51449). As to the kind of experiment: qHTS assay for small molecule antagonists of the retinoid-related orphan receptor gamma (ROR-gamma) signaling pathway (AID 651802).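 Also: CHO cells with doxycycline-induced ROR-gamma expression; luciferase reporter luminescence driven by ROR response element; % is scaled to controls: 0 for no effect and ±100 for the full control effect; nearly all actives have a fitted effect of over 60% in size.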 Conditions: ROR-gamma antagonist cell reporter assay; series mostly up to 92.2 µM. In short, it runs like this: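 Luciferase read-out: ONE-Glo luminescence after 30 min at room temperature, following 16hr doxycycline induction at 37C, 5% CO2 of CHO cells with TET-inducible ROR and RORE-LUC reporter; decreased luminescence = reduced reporter activity.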

Experiment [14] in a line: qHTS assay for small molecule agonists of the antioxidant response element (ARE) signaling pathway measured by Nrf2-dependant transcriptional activity (AID 720636; active = well fitted curve in the direction sought with a large enough effect in the repeat runs; an effect the other way counts as inactive or inconclusive;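 also: HepG2 cells with an ARE-driven luciferase reporter; % of control where 0% means no effect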). The following applies: ARE-luc HepG2, Nrf2 luciferase reporter, 16 h; series mostly up to 92.4 µM. In short, it runs like this: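 HepG2 ARE-luc reporter line, 1% dialyzed FBS; 6 hr attachment at 37 C, compound pinned in, 16 hr at 37 C/5% CO2; ONE-Glo, 30 min RT, luminescence read.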

Experiment [15] is described as follows: qHTS assay for small molecule antagonists of the retinoid-related orphan receptor gamma (ROR-gamma) signaling pathway - cell viability counter screen (AID 720652; active = well fitted curve in the direction sought with a large enough effect in the repeat runs; an effect the other way counts as inactive or inconclusive;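 also: CHO reporter cells with doxycycline-induced ROR-gamma expression; compound exposure lasted 16 hr before ATP read; % is scaled to controls: 0 for no effect and ±100 for the full control effect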). Conditions: RORgamma reporter cell line viability counter screen; series mostly up to 92.2 µM. In short, it runs like this: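 CHO RORE-LUC/TET-ROR line, 1,000 cells/well, 37 C 5% CO2 5 hr; cpd or DMSO + doxycycline induction, 16 hr. CellTiter-Glo, 30 min RT, luminescence = ATP content.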

The nature of experiment [16]: qHTS assay for small molecule agonists of the antioxidant response element (ARE) signaling pathway measured by Nrf2-dependant transcriptional activity - cell viability counter screen (AID 720653; active = well fitted curve in the direction sought with a large enough effect in the repeat runs; an effect the other way counts as inactive or inconclusive; also: % is scaled to controls: 0 for no effect and ±100 for the full control effect). The following applies: ARE-bla HepG2 viability, CellTiter-Glo ATP luminescence, 16 h; stronger effect = lower value. The gist of the method:
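Cytotoxicity counter screen: intracellular ATP quantified by CellTiter-Glo luminescence in the same ARE-bla HepG2 plates, after 16 h compound exposure and a 2 h beta-lactamase substrate step.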

Experiment [17] is described as follows: qHTS assay for small molecule activators of the p53 signaling pathway (AID 651743; active = well fitted activation curve with a large enough effect in the signal ratio, not every such curve was filed as active; the % refers to the signal ratio; also: % of control where 0% means no effect). The following applies: HCT-116 p53RE-bla, beta-lactamase FRET ratio, 16 h; stronger effect = higher value. In short, it runs like this:
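A beta-lactamase reporter under p53 response element control, stably carried by HCT-116 cells, reported pathway activation. Test compounds were applied for 16 hours at 37 C, and fluorescence was measured 2 hours after adding the B/G FRET substrate.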

Experiment [18] in a line: qHTS assay for small molecule activators of the nuclear factor-kappa B (NF-kB) signaling pathway (AID 651749; active = well fitted activation curve with a large enough effect in the signal ratio; the % refers to the signal ratio; also: % of control where 0% means no effect). The following applies: NF-kB-bla ME-180 cells, beta-lactamase FRET ratio, 16 h; stronger effect = higher value. In short, it runs like this: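 FRET-based beta-lactamase detection in ME-180 cells reports NF-kB response-element-driven transcription following overnight (16 hr) compound treatment.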

The nature of experiment [19]: qHTS assay for small molecule agonists of the antioxidant response element (ARE) signaling pathway (AID 651741; active = well fitted activation curve with a large enough effect in the signal ratio; the % refers to the signal ratio; also: potency is read from the fitted curve at half-maximal effect; as to activation: % of control where 0% means no effect). Conditions: HepG2 ARE-bla reporter, beta-lactamase FRET ratio, 16 h; series mostly up to 96 µM. In short, it runs like this:
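Agonist activity is measured as ARE-driven beta-lactamase expression in a stable HepG2 reporter line, using 16 h compound treatment at 37 C and a FRET substrate fluorescence readout after 2 h.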

The target in experiment [20] is Thyroid hormone receptor beta (Homo sapiens) (UniProt P10828). Put plainly: qHTS assay for small molecule agonists of thyroid hormone receptor beta signaling (AID 588545; calls by dose curve;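 also: 0% = DMSO only and 100% = 10 nM T3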). Conditions: TR-UAS-bla GripTite HEK 293, beta-lactamase ratio, agonist mode, 18 h, percent of T3 response, DMSO as zero; series mostly up to 76.7 µM. The gist of the method: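 Efficacy and EC50 values derive from Hill fits of qHTS titration data, normalized to 10 nM T3 and DMSO-only wells. HEK 293 reporter cells were stimulated for 18 hrs at 37 C, with beta-lactamase activity measured by CCF4 fluorescence.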

Inconclusive results are not listed. Calls of active or inactive are those of the source. Unless noted, calls follow the shape of the dose curve; as a rule, active = well fitted curve in the direction sought with a large enough effect; inconclusive = small, poorly fitted or top-dose-only effect, or another doubt; inactive = no such curve, though single readings can be large; an effect the other way counts as inactive or inconclusive.

Retinoic acid receptor RXR-alpha (Homo sapiens), sequence (P19793 whole entry, looked up): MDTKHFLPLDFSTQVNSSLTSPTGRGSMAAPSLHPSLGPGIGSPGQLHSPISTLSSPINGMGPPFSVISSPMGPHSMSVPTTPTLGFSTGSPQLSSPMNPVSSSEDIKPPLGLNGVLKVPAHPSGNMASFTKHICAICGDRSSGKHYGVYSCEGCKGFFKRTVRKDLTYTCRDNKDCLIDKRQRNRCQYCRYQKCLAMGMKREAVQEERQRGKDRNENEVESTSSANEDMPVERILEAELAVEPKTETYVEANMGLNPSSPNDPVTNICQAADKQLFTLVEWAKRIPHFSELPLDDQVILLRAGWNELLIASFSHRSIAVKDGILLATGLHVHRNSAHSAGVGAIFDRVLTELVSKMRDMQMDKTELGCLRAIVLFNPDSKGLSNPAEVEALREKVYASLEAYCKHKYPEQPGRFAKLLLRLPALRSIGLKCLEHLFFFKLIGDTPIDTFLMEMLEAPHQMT
Thyroid hormone receptor beta (Homo sapiens), sequence (P10828 whole entry, looked up): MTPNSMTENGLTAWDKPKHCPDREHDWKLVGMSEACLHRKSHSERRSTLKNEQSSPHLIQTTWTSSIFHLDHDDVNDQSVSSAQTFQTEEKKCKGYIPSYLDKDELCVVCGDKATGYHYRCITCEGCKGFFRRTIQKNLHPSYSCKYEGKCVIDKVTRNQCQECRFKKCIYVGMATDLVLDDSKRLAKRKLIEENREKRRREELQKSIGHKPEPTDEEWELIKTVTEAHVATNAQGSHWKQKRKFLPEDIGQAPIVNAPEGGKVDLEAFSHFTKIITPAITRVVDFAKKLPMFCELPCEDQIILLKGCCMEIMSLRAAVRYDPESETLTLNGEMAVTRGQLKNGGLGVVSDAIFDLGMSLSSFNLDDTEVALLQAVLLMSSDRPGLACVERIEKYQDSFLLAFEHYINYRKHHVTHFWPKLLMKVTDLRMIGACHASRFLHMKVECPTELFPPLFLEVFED
Peroxisome proliferator-activated receptor alpha (Homo sapiens), sequence (Q07869 whole entry, looked up): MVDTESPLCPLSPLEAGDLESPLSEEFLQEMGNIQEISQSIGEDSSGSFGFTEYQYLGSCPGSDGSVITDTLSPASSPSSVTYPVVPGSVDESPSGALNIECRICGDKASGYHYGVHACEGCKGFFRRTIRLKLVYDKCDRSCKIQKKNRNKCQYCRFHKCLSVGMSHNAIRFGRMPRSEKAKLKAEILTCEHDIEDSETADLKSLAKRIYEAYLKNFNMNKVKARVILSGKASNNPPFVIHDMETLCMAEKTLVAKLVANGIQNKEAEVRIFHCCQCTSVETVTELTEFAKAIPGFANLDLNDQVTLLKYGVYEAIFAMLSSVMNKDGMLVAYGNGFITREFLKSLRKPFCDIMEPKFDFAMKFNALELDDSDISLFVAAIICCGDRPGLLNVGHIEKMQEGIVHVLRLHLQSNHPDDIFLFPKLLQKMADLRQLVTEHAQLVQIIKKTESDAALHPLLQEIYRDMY
Tumor necrosis factor (Homo sapiens), sequence (P01375 whole entry, looked up): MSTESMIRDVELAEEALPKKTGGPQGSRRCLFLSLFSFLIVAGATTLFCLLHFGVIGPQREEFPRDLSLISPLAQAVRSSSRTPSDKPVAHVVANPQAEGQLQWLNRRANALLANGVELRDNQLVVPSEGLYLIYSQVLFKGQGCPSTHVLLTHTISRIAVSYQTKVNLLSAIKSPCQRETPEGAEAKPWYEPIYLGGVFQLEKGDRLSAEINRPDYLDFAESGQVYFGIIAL
Nuclear receptor ROR-gamma (Homo sapiens), sequence (P51449 whole entry, looked up): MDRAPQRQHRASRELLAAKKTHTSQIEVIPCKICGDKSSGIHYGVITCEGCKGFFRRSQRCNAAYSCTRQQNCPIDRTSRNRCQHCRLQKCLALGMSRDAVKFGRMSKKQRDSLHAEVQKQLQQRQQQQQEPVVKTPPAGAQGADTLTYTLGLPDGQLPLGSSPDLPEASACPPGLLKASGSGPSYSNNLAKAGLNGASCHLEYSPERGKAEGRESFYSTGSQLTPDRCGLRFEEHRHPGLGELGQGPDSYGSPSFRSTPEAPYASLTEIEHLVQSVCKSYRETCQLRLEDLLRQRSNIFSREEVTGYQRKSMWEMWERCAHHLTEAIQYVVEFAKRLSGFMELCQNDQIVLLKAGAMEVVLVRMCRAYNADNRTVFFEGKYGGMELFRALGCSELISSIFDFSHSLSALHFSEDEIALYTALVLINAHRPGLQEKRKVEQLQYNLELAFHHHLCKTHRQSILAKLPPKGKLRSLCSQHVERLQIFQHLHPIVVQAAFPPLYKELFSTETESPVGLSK
Voltage-gated inwardly rectifying potassium channel KCNH2 (Homo sapiens), sequence (Q12809 whole entry, looked up): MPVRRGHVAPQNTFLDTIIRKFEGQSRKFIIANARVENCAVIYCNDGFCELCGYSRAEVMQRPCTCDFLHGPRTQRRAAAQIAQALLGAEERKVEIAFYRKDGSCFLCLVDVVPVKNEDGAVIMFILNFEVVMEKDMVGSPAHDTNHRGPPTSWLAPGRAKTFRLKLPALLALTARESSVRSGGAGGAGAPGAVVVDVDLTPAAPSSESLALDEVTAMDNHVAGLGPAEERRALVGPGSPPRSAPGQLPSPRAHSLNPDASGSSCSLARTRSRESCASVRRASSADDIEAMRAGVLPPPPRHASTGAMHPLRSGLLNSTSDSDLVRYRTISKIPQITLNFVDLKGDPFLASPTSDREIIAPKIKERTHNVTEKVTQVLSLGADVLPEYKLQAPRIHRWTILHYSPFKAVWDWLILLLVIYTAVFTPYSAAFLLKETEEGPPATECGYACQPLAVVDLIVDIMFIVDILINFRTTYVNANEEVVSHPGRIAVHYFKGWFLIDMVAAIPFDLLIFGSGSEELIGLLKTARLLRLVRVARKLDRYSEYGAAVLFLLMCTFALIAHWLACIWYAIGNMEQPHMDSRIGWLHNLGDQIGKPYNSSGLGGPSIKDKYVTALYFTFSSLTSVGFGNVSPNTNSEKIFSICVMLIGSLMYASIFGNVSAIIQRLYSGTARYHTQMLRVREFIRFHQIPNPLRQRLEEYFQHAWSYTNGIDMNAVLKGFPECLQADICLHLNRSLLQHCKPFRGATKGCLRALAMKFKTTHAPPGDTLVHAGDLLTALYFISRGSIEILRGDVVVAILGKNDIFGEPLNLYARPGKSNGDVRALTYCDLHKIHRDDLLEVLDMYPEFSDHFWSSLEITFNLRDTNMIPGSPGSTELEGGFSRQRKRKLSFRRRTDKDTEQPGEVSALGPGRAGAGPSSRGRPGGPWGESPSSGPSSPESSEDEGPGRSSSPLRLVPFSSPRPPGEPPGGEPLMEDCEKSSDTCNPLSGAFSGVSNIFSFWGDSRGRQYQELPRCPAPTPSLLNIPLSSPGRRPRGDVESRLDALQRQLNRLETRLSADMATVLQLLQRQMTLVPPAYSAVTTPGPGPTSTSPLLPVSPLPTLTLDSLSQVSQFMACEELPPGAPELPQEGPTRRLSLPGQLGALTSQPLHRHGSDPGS

As for `CC(=O)c1ccccc1[N+](=O)[O-]`, the max response in experiment [1] is -16.2%; in experiment [3] it was 5.46%; in [4] it was 5.8% (inactive); in [12], -1% (inactive); in experiment [16], -1.99% (inactive). In addition, the result in experiment [2] and in experiment [14] was inactive. The activity change % (negative = inhibition) in experiment [5] is 19.8% (inactive). The Potency result in [6], in experiment [7], in experiment [8], in experiment [9], in experiment [10] and in [13] was “inactive” each time. In addition, the Potency result in [15] is “inactive”. Besides, the activation in experiment [11] was -0.15% (inactive).
In the case of `COC(=O)c1ccccc1`, the max response in experiment [1] was 0.622%; in experiment [3], -5.14%; in [4], 4.4% (inactive); in [12], -4.31% (inactive); in experiment [16], 3.39% (inactive). For the same compound, the compound was called inactive in [2] and in experiment [14]. For the same compound, the activity change % (negative = inhibition) in [5] was -7.56% (inactive). The Potency result in experiment [6], in [7], in experiment [8], in experiment [9], in [13] and in [15] was “inactive” throughout. The activation in experiment [17] is 7.4% (inactive); in [18], 1.41% (inactive); in experiment [11] it was -0.388% (inactive).
In the case of `O=C(O)c1cc(Cl)cc(Cl)c1`, the max response in experiment [1] is -6.8%; in [3] it was -0.682%; in experiment [4], 11.3% (inactive); in experiment [12], -2.98% (inactive); in experiment [16] it was 0.662% (inactive). The compound was classed as inactive in experiment [2] and in [14]. Also, the activity change % (negative = inhibition) in experiment [5] was 6.89% (inactive). The Potency result in experiment [6], in experiment [7], in experiment [9], in experiment [10] and in [15] was “inactive” throughout. The figures for the activation in experiment [17] and in experiment [11] were 1.56% (inactive) and 0.13% (inactive), respectively.
Turning to `CNc1ccccc1`, the max response is -0.986% in experiment [1]; -0.675% in [3]; 29.8% (inactive) in [4]; -7.07% (inactive) in experiment [12]; -0.57% (inactive) in [16]. Further, the compound was classed as inactive in [2] and in experiment [14]. Besides, in [5], the activity change % (negative = inhibition) was -1.47% (inactive). The Potency entry in experiment [6], in experiment [19], in experiment [7], in [8], in [9] and in experiment [10] was “inactive” in each case. The Potency entry in [13] and in experiment [15] was “inactive” throughout. The activation is 2.04% (inactive) in experiment [17] and -1.25% (inactive) in experiment [18].
On to `Oc1cccc(Nc2ccccc2)c1`, for which the max response in [1] is -0.0784%; in experiment [12], -0.0901% (inactive); in experiment [16], -2.76% (inactive). For the same compound, the compound was called inactive in experiment [2], in experiment [20] and in experiment [14]. Further, the Potency result in experiment [6] and in [13] was “inactive” each time. Besides, the Potency in [19] is 42.2 µM (active). The activation in [18] is 0.49% (inactive); in experiment [11] it was 4.89% (inactive).
With `C=C(C)OC(C)=O`, the max response is 12.6% in [1]; 12.2% in [3]; -11.4% (inactive) in experiment [4]; -3.39% (inactive) in experiment [12]; 7.41% (inactive) in [16]. The result in experiment [2] was inactive. The activity change % (negative = inhibition) in experiment [5] is 24.9% (inactive). Moreover, the Potency entry in [6], in [19], in experiment [7], in [8], in [9] and in experiment [13] was “inactive” each time. For the same compound, in experiment [15], the Potency result was “inactive”. Moreover, the values for the activation in [17], in experiment [18] and in [11] were -0.827% (inactive), -0.753% (inactive) and -1.07% (inactive), respectively.
For the compound `CC=O`, the max response in experiment [1] was -8.77%; in [3] it was -2.19%; in experiment [12], -2.4% (inactive); in [16], 5.19% (inactive). The compound was called inactive in [2], in [20] and in [14]. The Potency entry in experiment [6], in experiment [19], in experiment [9], in [10], in [13] and in experiment [15] was “inactive” throughout. In addition, the results for the activation in experiment [17], in [18] and in experiment [11] were 0.53% (inactive), 9.05% (inactive) and 1.11% (inactive), respectively.

Source of the values: PubChem BioAssay (NCATS).
